Source: PubChem BioAssay AID368 (University of Pittsburgh Molecular Library Screening Center, 2006)
Hit rate of the full screen: of about 65,000 compounds, about 85 (0.1%) were called active. Rule as the data show it: active = inhibition above about 50%; inactive = the rest. The full list was thinned out, with actives kept by preference.

Each compound was assayed against M-phase inducer phosphatase 2 (Homo sapiens) (UniProt P30305) (assay: human Cdc25B tyrosine phosphatase blockers – biochemical, OMFP fluorescence, catalytic domain, primary screen (AID 368)). Conditions: recombinant Cdc25B, OMFP fluorescence Ex485/Em525; stronger effect = higher value;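 compounds tested at 10 µM final in the well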.
Sequence of M-phase inducer phosphatase 2 (Homo sapiens) (P30305 whole entry, looked up, the tested form may be a part): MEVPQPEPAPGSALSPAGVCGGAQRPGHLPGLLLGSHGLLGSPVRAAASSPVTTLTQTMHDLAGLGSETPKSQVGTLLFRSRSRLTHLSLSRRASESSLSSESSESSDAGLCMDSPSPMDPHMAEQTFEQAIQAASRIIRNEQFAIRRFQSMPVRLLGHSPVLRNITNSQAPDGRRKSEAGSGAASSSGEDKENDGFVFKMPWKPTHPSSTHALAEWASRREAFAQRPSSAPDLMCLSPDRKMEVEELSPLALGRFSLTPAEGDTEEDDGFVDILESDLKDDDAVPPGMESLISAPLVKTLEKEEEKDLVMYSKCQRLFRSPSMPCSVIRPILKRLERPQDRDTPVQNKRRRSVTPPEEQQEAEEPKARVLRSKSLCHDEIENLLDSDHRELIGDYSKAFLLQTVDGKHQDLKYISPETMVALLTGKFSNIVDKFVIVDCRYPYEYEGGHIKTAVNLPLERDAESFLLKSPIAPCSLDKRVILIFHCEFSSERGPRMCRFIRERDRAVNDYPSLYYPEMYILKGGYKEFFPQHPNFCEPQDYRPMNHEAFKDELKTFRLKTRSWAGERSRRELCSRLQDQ
With `COC(=O)c1ccc(NC(=O)CSc2nnc(CNc3ccc(OC)cc3)n2C)cc1` the inhibition was -15.2% (inactive).
With `C[N+]1(CCNC(=O)/C=N/O)CCCCC1` the inhibition was 15.7% (inactive).
With `O=C(c1ccco1)N1CCN=C1SCc1cccc(Cl)c1` the inhibition was -9.08% (inactive).
With `O=C(O)CC(Cn1cnnn1)c1ccccc1` (stereo unspecified) the inhibition was -6.9% (inactive).
In the case of `C=CCn1c(=N)n(CC(O)COc2ccc(OC)cc2)c2ccccc21` (stereo unspecified), the inhibition is reported as 0.106% (inactive).
In the case of `O=c1cc(CSc2ccc(Cl)cc2)nc(N2CCOCC2)[nH]1`, the inhibition is reported as 7.35% (inactive).
In the case of `CCCOc1ccc(C2C(C(=O)c3ccc(C)o3)=C(O)C(=O)N2CCCn2ccnc2)cc1` (stereo unspecified), the inhibition is reported as -1.79% (inactive).
In the case of `O=C(CC(NS(=O)(=O)c1ccc(Cl)cc1)c1ccco1)NC1CCCC1` (stereo unspecified), the inhibition is reported as -20.3% (inactive).
`CCOc1ccc(CCNC(=O)C(CC)n2nc(C)n3c(cc4sccc43)c2=O)cc1OCC` (stereo unspecified) was tested, and the inhibition was -12.3% (inactive).
With `NS(=O)(=O)c1ccc(NS(=O)(=O)/C=C/c2ccccc2)cc1` the inhibition was 4.88% (inactive).
With `NC(=O)C1CC=CCC1C(=O)OCC(Cl)=C(Cl)Cl` (stereo unspecified) the inhibition was -7.55% (inactive).
For `O=S(=O)(NCc1ccccn1)c1ccc(F)cc1`, the inhibition was -7.59% (inactive).
`CC(C)Cc1cc(C(=O)NCCc2ccccc2)no1` was tested, and the inhibition was -7.12% (inactive).
In the case of `CC1CCCC(N2CCN(C(=O)c3ccc(F)cc3)CC2)C1` (stereo unspecified), the inhibition is reported as -7.26% (inactive).
For `CC(Nc1nc(N2CCCC2)nc2ccccc12)c1ccccc1` (stereo unspecified), the inhibition was -6.08% (inactive).
With `O=C(Cc1ccccc1)n1nc(-c2ccccc2)nc1NCc1ccco1` the inhibition was -11.6% (inactive).
`O=S(=O)(Nc1ccc2nc(-c3ccco3)[nH]c2c1)c1ccccc1` was tested, and the inhibition was -8.83% (inactive).
With `COc1ccc(-c2nc3n(c2Br)CCC3)cc1` the inhibition was 2.84% (inactive).
In the case of `Cc1cc(Cl)c(S(=O)(=O)NCc2cccnc2)cc1OCC(N)=O`, the inhibition is reported as -3.27% (inactive).
With `Cc1ccc(NC(=O)CN2CCC3(O)CCCCC3C2c2ccc3c(c2)OCO3)c(C)c1` (stereo unspecified) the inhibition was 5.36% (inactive).
For `O=C(NC1CC2CCCC(C1)N2C(=O)N1CCCCC1)C1CCCCC1` (stereo unspecified), the inhibition was 0.205% (inactive).
For `Cc1cc(C(F)(F)F)nn1-c1nc(-c2ccco2)cc(C(F)(F)F)n1`, the inhibition was -12.3% (inactive).
With `FC(F)(F)c1nnc2sc(-c3ccco3)nn12` the inhibition was 6.19% (inactive).
For `CC(C)Oc1ccc(C(=O)Nc2cc(=O)n(C)c(=O)n2C)cc1`, the inhibition was -9.38% (inactive).
For `CCOC(=O)c1ccc(-c2ccc(C(=O)Nc3cccnc3)o2)cc1`, the inhibition was -8.16% (inactive).
`CC1(N2CCOCC2)CC2(O)C(=[N+]1[O-])CCc1nonc12` (stereo unspecified) was tested, and the inhibition was -12.9% (inactive).
With `O=C(O)c1cscn1` the inhibition was 5.38% (inactive).
In the case of `O=C(N1CCOCC1)N(Cc1ccccc1)c1ccccn1`, the inhibition is reported as -13.1% (inactive).
In the case of `O=C(O)CSC(NC(=O)c1cccnc1)(C(F)(F)F)C(F)(F)F`, the inhibition is reported as -2.28% (inactive).
`CCCN(CCC)C(=O)C1c2ccccc2Oc2ccccc21` was tested, and the inhibition was -5.87% (inactive).
With `COc1ccc(C(=O)NCCc2ccc(S(N)(=O)=O)cc2)cc1OC` the inhibition was -4.01% (inactive).
For `Cc1ccnc(N2CCCC(C(=O)Nc3cc(F)ccc3C)C2)n1` (stereo unspecified), the inhibition was 12.7% (inactive).
For `O=c1c(F)cn(C2CCCO2)c(=O)n1Cc1ccccc1Cl` (stereo unspecified), the inhibition was 1.39% (inactive).
In the case of `CCn1c(SCC(=O)Nc2ccccc2F)nc2c(c1=O)SC(C)C2` (stereo unspecified), the inhibition is reported as -15.6% (inactive).
`CCOC(=O)c1ccn(-c2nc(-c3ccco3)cc(C(F)(F)F)n2)n1` was tested, and the inhibition was -12.2% (inactive).
`Cc1ccc2c(CSc3nncs3)cc(=O)oc2c1` was tested, and the inhibition was -6.44% (inactive).
With `CC(NC(=O)Nc1ccccc1)c1ccccc1` (stereo unspecified) the inhibition was -11.4% (inactive).
For `CC(=O)c1cc2c(cc1N)OCO2`, the inhibition was 5.42% (inactive).
In the case of `CCOC(=O)N1CCN(CC(=O)c2c(C)[nH]c3ccccc23)CC1`, the inhibition is reported as 60% (active).
For `C/C(=C(\C#N)C(=O)NCCCN1CCOCC1)N(C)C`, the inhibition was -7.37% (inactive).
With `COc1cc(-c2noc(C3CCCN(S(=O)(=O)c4cccc(Cl)c4)C3)n2)cc(OC)c1OC` (stereo unspecified) the inhibition was 3.35% (inactive).
`COc1ccc(N2CCN(C3CC(=O)N(c4ccc5c(c4)OCCO5)C3=O)CC2)cc1` (stereo unspecified) was tested, and the inhibition was 5.32% (inactive).
For `COCCN1C(=O)c2oc3c(C)cc(C)cc3c(=O)c2C1c1cccc(O)c1` (stereo unspecified), the inhibition was -0.703% (inactive).
With `Cc1ccsc1C(C(=O)NC1CCCCC1)N(C(=O)Cc1cccs1)C1CC1` (stereo unspecified) the inhibition was 4.04% (inactive).
For `CC1CN(c2cc(=O)n(Cc3ccc(F)cc3)c(=O)[nH]2)CC(C)O1` (stereo unspecified), the inhibition was -7.48% (inactive).
`c1ccc(CSc2nnc(-c3ccco3)c(-c3ccco3)n2)cc1` was tested, and the inhibition was 50.3% (active).
`Cc1nnc(SCC(=O)NCCOc2ccc(Cl)cc2)n1-c1ccccc1` was tested, and the inhibition was -10.1% (inactive).
`O/N=C(\c1ccc2c(c1)OCCO2)C1CCCCC1` was tested, and the inhibition was -1.56% (inactive).
In the case of `CNC(=O)c1nnn(-c2ccccc2)c1C(=O)NC`, the inhibition is reported as 0.211% (inactive).
With `CC(=O)N1CCN(C(=O)Nc2cccc(C(F)(F)F)c2)CC1` the inhibition was -11.9% (inactive).
With `CC(C)c1ccc(N2CC(C(=O)Nc3nccs3)CC2=O)cc1` (stereo unspecified) the inhibition was 3.74% (inactive).
`COc1ccc(S(=O)(=O)N(C)CC(=O)Nc2ccc3c(c2)OCCO3)cc1OC` was tested, and the inhibition was -5.79% (inactive).
`CCn1c(NCCc2ccc(OC)c(OC)c2)nc2c1c(=O)n(C)c(=O)n2C` was tested, and the inhibition was 7.88% (inactive).
In the case of `O=C(Nc1cccc(C(=O)N2CCCC2)c1)c1ccccc1`, the inhibition is reported as -4.63% (inactive).
With `N#Cc1ccc(COC(=O)Cn2nnc(-c3ccccc3)n2)cc1` the inhibition was -19.8% (inactive).
With `CC1(C)CC(O)C(CCC(O)c2ccccc2)C(C)(C)N1` (stereo unspecified) the inhibition was -23.8% (inactive).
In the case of `COc1cccc(N(CC(=O)Nc2cccc(F)c2)S(C)(=O)=O)c1`, the inhibition is reported as -4.86% (inactive).
For `CCOC(=O)N1CCN(CC(=O)n2c(C)c(C)c3ccccc32)CC1`, the inhibition was -1.72% (inactive).
`Cc1ccc2c(C(=O)CN3CCCC3)c(C)[nH]c2c1` was tested, and the inhibition was -0.2% (inactive).
In the case of `CCCCc1cc(=O)oc2cc(C)cc(OCc3nn[nH]n3)c12`, the inhibition is reported as -4.64% (inactive).
For `CC1(C)C(=O)Nc2ccccc2N1C(=O)COC(=O)Cn1cnc2ccccc2c1=O`, the inhibition was -9.58% (inactive).
